The supplement of paper PMC10849652
Of roughly 8,800 targets only a part is listed; those with a hit were picked by preference. About 0.5% of all pairs of compound and target were hits.

Key:
Assay in all cases: log2 fold change, soluble protein after heating vs DMSO (PISA); higher = thermal stabilisation; K562 lysate, 10 uM; active = over 0.2 and 3.5 SD of the protein, either way, in both replicates (recomputed)
nilotinib = compound: Cc1cn(-c2cc(NC(=O)c3ccc(C)c(Nc4nccc(-c5cccnc5)n4)c3)cc(C(F)(F)F)c2)cn1 [nilotinib]
How it was run: (§1)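 K562 pellets were dounce-homogenised in PBS pH 7.4 with 1 mM MgCl2, and the crude extract at 1 mg/mL protein was treated with 10 μM compound for 30 min. Aliquots were heated for 3 min across 48°C-58°C, pooled, and brought to 0.5% NP-40 at 4°C; soluble protein was the supernatant after 21,000xg for 90 min. Soluble protein was quantified by TMTpro 16plex LC-MS/MS with channel sums equalised, and reported as log2 fold change in thermal stability against DMSO controls, with values from duplicates.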

[1] = compound: Cc1nc(Nc2n[nH]c3c2CN(C(=O)N[C@H](CN(C)C)c2ccccc2)C3(C)C)c2sccc2n1
How it was run: as §1

dasatinib = compound: Cc1nc(Nc2ncc(C(=O)Nc3c(C)cccc3Cl)s2)cc(N2CCN(CCO)CC2)n1 [dasatinib]
How it was run: as §1

[2] = compound: Cc1ncc(-c2ccnc(Nc3ccc(S(C)(=O)=O)cc3)n2)n1C(C)C
How it was run: as §1

[3] = compound: Cn1cc(-c2ccc3c(c2)CCN3C(=O)Cc2cccc(C(F)(F)F)c2)c2c(N)ncnc21
How it was run: as §1

quisinostat = compound: Cn1cc(CNCC2CCN(c3ncc(C(=O)NO)cn3)CC2)c2ccccc21 [quisinostat]
How it was run: as §1

tipifarnib = compound: Cn1cncc1[C@@](N)(c1ccc(Cl)cc1)c1ccc2c(c1)c(-c1cccc(Cl)c1)cc(=O)n2C [tipifarnib]
How it was run: as §1

[4] = compound: NC(=O)Nc1cc(-c2cccc(F)c2)sc1C(=O)N[C@H]1CCCNC1
How it was run: as §1

[5] = compound: NC(=O)c1cnc(N[C@@H]2CCCC[C@@H]2N)nc1Nc1cccc(-n2nccn2)c1
How it was run: as §1

[6] = compound: NC1(c2ccc(-c3nc4ccn5c(=O)[nH]nc5c4cc3-c3ccccc3)cc2)CCC1
How it was run: as §1

Measured: log2 fold change

POLA1 (UniProt P09884)
inactive: nilotinib -0.022 | [1] -0.01 | dasatinib 0.011 | [2] 0.017 | [3] 0.009 | quisinostat -0.028 | tipifarnib -0.001 | [4] 0.029 | [5] 0.001 | [6] 0.008

PELO (UniProt Q9BRX2)
inactive: nilotinib 0.012 | [1] -0.025 | dasatinib 0.052 | [2] -0.026 | [3] 0.032 | quisinostat -0.022 | tipifarnib 0.007 | [4] 0.037 | [5] 0.018 | [6] -0.029

PIGO (UniProt Q8TEQ8)
Chain of UniProt Q8TEQ8 (Q8TEQ8 whole entry, looked up): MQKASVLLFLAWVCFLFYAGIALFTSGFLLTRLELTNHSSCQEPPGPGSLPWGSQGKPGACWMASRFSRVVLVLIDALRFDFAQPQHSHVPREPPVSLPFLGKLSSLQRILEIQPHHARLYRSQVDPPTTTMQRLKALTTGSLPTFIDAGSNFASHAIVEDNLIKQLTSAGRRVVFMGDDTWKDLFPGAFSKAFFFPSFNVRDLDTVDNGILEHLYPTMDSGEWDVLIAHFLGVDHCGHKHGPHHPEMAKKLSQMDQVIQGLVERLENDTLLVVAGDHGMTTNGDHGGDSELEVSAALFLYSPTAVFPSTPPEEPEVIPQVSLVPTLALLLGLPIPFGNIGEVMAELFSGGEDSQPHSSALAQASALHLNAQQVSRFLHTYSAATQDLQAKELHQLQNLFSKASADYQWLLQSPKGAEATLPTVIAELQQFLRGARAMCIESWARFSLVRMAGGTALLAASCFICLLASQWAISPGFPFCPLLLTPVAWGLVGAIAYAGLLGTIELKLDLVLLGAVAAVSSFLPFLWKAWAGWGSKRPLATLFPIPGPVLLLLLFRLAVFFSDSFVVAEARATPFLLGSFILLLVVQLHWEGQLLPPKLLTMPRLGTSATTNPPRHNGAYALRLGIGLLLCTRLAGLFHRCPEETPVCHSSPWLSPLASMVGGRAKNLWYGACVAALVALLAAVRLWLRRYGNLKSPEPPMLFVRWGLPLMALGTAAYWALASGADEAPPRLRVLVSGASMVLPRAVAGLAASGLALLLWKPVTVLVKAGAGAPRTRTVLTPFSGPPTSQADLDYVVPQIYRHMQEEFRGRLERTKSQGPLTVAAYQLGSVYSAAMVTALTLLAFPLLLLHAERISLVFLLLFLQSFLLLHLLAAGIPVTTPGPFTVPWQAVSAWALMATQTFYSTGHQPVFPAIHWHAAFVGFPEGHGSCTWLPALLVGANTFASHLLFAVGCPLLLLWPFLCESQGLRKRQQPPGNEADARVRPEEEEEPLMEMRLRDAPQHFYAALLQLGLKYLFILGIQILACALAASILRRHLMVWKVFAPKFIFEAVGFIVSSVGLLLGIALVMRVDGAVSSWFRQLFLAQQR
inactive: nilotinib -0.019 | [1] 0.055 | dasatinib -0.032 | [2] -0.19 | [3] 0.079 | quisinostat -0.119 | tipifarnib 0.013 | [4] 0.301 | [5] 0.059 | [6] 0.041

PTGS1 isoform 6 (UniProt P23219)
Chain of UniProt P23219 (P23219 whole entry, looked up): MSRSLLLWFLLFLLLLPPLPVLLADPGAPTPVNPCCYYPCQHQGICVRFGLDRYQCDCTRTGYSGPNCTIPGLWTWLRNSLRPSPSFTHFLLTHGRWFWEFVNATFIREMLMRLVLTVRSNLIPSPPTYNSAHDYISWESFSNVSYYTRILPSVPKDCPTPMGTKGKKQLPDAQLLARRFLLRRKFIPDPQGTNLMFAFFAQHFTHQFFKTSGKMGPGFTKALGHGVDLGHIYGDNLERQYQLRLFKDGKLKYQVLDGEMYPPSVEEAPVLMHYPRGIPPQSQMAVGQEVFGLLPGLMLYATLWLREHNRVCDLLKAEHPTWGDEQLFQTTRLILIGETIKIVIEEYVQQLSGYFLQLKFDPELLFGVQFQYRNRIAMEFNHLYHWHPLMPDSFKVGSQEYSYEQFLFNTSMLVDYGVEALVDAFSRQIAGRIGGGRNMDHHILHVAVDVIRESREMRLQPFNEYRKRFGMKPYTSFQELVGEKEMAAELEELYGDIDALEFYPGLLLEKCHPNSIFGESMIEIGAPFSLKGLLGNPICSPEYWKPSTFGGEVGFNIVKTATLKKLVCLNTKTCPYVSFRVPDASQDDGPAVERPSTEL
inactive: nilotinib 0.021 | [1] 0.058 | dasatinib 0.034 | [2] 0.043 | [3] 0.053 | quisinostat -0.04 | tipifarnib -0.039 | [4] 0.022 | [5] -0.008 | [6] 0.001

PLXND1 (UniProt Q9Y4D7)
inactive: nilotinib -0.006 | [1] 0.043 | dasatinib -0.045 | [2] 0.092 | [3] 0.013 | quisinostat -0.093 | tipifarnib 0.014 | [4] -0.047 | [6] 0.094

PPP1R11 (UniProt O60927)
Chain of UniProt O60927 (O60927 whole entry, looked up): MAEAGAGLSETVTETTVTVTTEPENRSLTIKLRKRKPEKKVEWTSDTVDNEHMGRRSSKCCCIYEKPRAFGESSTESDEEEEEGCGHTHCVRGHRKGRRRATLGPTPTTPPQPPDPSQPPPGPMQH
inactive: nilotinib -0.03 | [1] 0.035 | dasatinib -0.051 | [2] 0.074 | [3] -0.055 | quisinostat -0.131 | tipifarnib -0.001 | [4] 0.01 | [5] -0.067 | [6] 0.078

PGRMC1 (UniProt O00264)
inactive: nilotinib 0.028 | [1] 0.015 | dasatinib 0.026 | [2] -0.078 | [3] 0.012 | quisinostat 0.106 | tipifarnib 0.003 | [4] -0.059 | [5] 0.017 | [6] 0.056

PPP2R3C (UniProt Q969Q6)
inactive: nilotinib -0.139 | [1] 0.057 | dasatinib -0.061 | [2] -0.13 | [3] -0.009 | tipifarnib 0.057 | [5] 0.038 | [6] 0.062

PFN3 (UniProt P60673)
Chain of UniProt P60673 (P60673 whole entry, looked up): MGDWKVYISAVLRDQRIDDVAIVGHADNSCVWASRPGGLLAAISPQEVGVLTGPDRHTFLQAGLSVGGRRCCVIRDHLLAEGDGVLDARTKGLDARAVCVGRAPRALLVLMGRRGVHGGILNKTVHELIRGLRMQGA
inactive: nilotinib -0.104 | [1] 0.001 | [2] 0.033 | quisinostat -0.349 | tipifarnib -0.083 | [4] -0.044 | [5] -0.087

PPP2CA (UniProt E7ESG8)
inactive: nilotinib 0.025 | [1] -0.108 | [2] -0.232 | tipifarnib 0.356

PHGDH, A0A286YFE1
inactive: dasatinib 0.086 | [3] 0.258 | [5] -0.29

PNPLA4 (UniProt P41247)
inactive: dasatinib 0.099 | [3] 0.194 | quisinostat 0.048 | [4] 0.037

PYGO2 (UniProt Q9BRQ0)
inactive: nilotinib 0.01 | [1] 0.044 | dasatinib -0.028 | [2] 0.063 | [3] 0.004 | quisinostat 0.016 | tipifarnib -0.02 | [4] -0.015 | [6] 0.029

PDE4DIP (UniProt E9PS60)
inactive: nilotinib -0.074 | [1] 0.052 | dasatinib -0.158 | [2] -0.045 | [3] -0.073 | quisinostat -0.256 | tipifarnib 0.081 | [4] -0.205 | [6] -0.025

PPME1 (UniProt Q9Y570)
inactive: dasatinib 0.032 | [3] -0.08 | [5] 0.048 | [6] 0.027

PPIC (UniProt P45877)
inactive: nilotinib -0.112 | [1] 0.069 | dasatinib 0.037 | [2] -0.02 | [3] -0.036 | quisinostat -0.063 | tipifarnib 0.145 | [4] 0.206 | [6] -0.045

PCBP2 (UniProt F8VRH0)
inactive: nilotinib -0.221 | [1] -0.532 | [2] -0.063 | quisinostat 0.034 | tipifarnib -0.167 | [4] -0.059 | [5] 0.232 | [6] 0.003

PIK3CD (UniProt O00329)
Chain of UniProt O00329 (O00329 whole entry, looked up): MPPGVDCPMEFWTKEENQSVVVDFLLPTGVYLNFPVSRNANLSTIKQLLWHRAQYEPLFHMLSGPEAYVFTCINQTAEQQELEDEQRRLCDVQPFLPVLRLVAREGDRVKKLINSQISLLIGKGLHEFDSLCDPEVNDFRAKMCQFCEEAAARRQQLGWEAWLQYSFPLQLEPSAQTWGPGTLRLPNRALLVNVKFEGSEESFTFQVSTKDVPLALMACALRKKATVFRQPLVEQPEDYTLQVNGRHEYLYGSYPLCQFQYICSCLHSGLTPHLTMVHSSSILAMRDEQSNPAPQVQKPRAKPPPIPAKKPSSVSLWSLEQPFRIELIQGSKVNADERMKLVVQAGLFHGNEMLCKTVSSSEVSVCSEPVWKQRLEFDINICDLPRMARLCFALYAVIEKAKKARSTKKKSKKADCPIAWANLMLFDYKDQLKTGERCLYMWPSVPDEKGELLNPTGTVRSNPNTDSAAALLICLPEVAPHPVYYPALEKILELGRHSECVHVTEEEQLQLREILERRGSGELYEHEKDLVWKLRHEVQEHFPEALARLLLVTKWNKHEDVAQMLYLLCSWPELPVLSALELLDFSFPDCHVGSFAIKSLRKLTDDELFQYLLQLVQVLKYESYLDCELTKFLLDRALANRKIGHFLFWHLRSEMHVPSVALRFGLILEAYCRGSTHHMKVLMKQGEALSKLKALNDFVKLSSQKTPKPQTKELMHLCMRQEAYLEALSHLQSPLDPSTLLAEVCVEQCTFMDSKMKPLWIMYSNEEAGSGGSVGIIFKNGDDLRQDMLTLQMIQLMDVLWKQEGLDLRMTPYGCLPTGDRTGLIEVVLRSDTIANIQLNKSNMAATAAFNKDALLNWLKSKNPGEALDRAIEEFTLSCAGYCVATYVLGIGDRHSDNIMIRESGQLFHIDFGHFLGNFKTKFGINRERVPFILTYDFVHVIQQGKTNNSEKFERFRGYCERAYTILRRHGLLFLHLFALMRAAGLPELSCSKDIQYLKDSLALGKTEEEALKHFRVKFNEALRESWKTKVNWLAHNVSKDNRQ
inactive: nilotinib 0.059 | [1] 0.006 | [2] 0.122 | [3] 0.151 | quisinostat -0.091 | tipifarnib -0.053 | [4] 0.02 | [5] 0.001 | [6] 0.127

PHOSPHO2 (UniProt C9JD35)
inactive: quisinostat 0.073 | [4] -0.102

PHF14 (UniProt O94880)
inactive: nilotinib -0.127 | [1] -0.203 | dasatinib -0.1 | [2] 0.082 | [3] 0.085 | tipifarnib 0.073 | [5] -0.077

PTK2 isoform 2 (UniProt Q05397)
inactive: dasatinib 0.014 | [3] 0.102 | [5] 0.034 | [6] -0.168

PREP (UniProt H0Y5Y0)
inactive: [5] -0.087

PIAS2 (UniProt O75928)
inactive: nilotinib -0.019 | [1] -0.005 | dasatinib -0.097 | [2] 0.068 | [3] -0.026 | quisinostat 0.061 | tipifarnib -0.086 | [4] 0.004 | [6] 0.025

NA (UniProt Q4G0T1)
inactive: dasatinib 0.054 | [3] 0.095 | quisinostat 0.034 | [4] 0.054 | [6] 0.062

PPM1H (UniProt Q9ULR3)
inactive: dasatinib 0 | [3] 0.001 | quisinostat -0.036 | [4] -0.041 | [5] 0 | [6] -0.07

PCBP2 (UniProt F8W0G4)
inactive: nilotinib 0.034 | [1] -0.092 | dasatinib -0.138 | [2] -0.154 | [3] 0 | tipifarnib -0.298 | [6] 0.053

POLR2F (UniProt U3KPV3)
inactive: dasatinib -0.024 | [3] 0.038

PIK3CG (UniProt P48736)
inactive: nilotinib 0.004 | [1] -0.022 | [2] 0.079 | [3] 0.097 | quisinostat -0.139 | tipifarnib 0.003 | [4] 0.013 | [6] -0.017

POLR2M (UniProt Q6EEV4)
Chain of UniProt Q6EEV4 (Q6EEV4 whole entry, looked up): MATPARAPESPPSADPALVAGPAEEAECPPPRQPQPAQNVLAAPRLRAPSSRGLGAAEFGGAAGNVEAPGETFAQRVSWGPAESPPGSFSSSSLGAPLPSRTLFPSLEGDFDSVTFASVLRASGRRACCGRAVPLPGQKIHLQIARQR
inactive: dasatinib 0.02 | [3] -0.2 | quisinostat 0.011 | [4] 0.032 | [5] -0.015 | [6] 0.076

PRR4 (UniProt Q16378)
inactive: nilotinib 0.047 | [1] -0.145 | [2] -0.027 | tipifarnib 0.05 | [5] 0.032 | [6] 0.012

PPT2, A0A140T9Y1
inactive: nilotinib -0.054 | [1] 0.086 | [2] 0.089 | tipifarnib 0.1

POM121C (UniProt A8CG34)
inactive: [5] 0.022 | [6] -0.09

PPP1R14C (UniProt Q8TAE6)
inactive: nilotinib 0.075 | [1] -0.003 | dasatinib 0.105 | [2] -0.043 | [3] -0.173 | tipifarnib 0.073 | [5] -0.184

PCLAF (UniProt Q15004)
Chain of UniProt Q15004 (Q15004 whole entry, looked up): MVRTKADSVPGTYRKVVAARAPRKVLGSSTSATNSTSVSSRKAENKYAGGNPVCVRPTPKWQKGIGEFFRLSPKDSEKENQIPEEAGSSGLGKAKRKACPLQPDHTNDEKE
inactive: nilotinib -0.115 | [1] 0.081 | dasatinib 0.001 | [2] 0.02 | [3] -0.087 | quisinostat -0.044 | tipifarnib 0.018 | [4] -0.018 | [6] 0.094

PFN1 (UniProt I3L3D5)
inactive: nilotinib -0.009 | [1] -0.088 | [2] 0.108 | tipifarnib 0.006 | [5] 0.04

PPP2R5C isoform 2 (UniProt Q13362)
inactive: nilotinib -0.028 | [1] 0.021 | dasatinib -0.02 | [2] -0.068 | [3] 0.028 | tipifarnib 0.028 | [4] -0.284 | [6] -0.051
active: quisinostat 0.347

PPP1R12B isoform 6 (UniProt O60237)
inactive: dasatinib -0.065 | [3] 0.134 | [4] 0.006 | [5] 0.05 | [6] -0.075
active: quisinostat -0.531

PMS1 (UniProt P54277)
inactive: nilotinib -0.022 | [1] 0 | dasatinib -0.011 | [2] -0.001 | [3] 0.017 | quisinostat -0.086 | tipifarnib 0.058 | [4] 0.041 | [6] -0.029

PRKDC (UniProt P78527)
inactive: nilotinib -0.015 | [1] -0.01 | [2] 0.188 | [3] 0.038 | quisinostat -0.093 | tipifarnib -0.011 | [4] 0.004 | [5] 0.123 | [6] -0.073

PUF60 isoform 2 (UniProt Q9UHX1)
Chain of UniProt Q9UHX1 (Q9UHX1 whole entry, looked up): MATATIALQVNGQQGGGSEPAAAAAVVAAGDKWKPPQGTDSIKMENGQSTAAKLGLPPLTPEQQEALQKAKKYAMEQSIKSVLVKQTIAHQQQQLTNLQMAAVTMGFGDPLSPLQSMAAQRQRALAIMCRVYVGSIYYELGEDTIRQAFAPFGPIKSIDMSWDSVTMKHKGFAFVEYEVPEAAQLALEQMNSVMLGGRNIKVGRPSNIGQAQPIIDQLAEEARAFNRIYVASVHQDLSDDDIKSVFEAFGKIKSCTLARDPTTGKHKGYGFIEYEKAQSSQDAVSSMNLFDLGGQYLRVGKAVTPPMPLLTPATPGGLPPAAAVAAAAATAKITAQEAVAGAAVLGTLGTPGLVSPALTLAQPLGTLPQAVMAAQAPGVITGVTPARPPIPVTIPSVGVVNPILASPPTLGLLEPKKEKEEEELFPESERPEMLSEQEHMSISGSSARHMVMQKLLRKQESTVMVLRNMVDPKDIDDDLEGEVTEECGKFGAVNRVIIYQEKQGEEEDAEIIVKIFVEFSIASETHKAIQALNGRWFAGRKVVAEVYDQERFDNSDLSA
inactive: nilotinib -0.011 | [1] -0.027 | [2] 0.05 | quisinostat 0.013 | tipifarnib 0.023 | [4] 0.017 | [5] -0.016 | [6] -0.184

PPP2R5B (UniProt Q15173)
Chain of UniProt Q15173 (Q15173 whole entry, looked up): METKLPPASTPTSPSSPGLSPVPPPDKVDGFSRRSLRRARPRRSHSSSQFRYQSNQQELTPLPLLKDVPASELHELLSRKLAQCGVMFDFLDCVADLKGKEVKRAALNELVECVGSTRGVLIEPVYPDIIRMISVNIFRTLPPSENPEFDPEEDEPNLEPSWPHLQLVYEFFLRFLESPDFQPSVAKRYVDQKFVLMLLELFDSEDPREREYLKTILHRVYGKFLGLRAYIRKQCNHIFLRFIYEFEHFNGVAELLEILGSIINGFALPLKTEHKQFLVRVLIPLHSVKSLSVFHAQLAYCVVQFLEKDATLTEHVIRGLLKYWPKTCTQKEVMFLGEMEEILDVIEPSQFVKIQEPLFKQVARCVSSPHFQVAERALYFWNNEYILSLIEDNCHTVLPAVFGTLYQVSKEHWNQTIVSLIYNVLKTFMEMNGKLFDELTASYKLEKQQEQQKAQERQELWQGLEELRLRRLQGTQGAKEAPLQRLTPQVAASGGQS
inactive: dasatinib 0.018 | [3] 0.021 | quisinostat 0.058 | [4] -0.025 | [5] 0.011 | [6] -0.015

PICALM (UniProt H0YCY1)
inactive: [6] 0.013

PRIMPOL (UniProt Q96LW4)
Chain of UniProt Q96LW4 (Q96LW4 whole entry, looked up): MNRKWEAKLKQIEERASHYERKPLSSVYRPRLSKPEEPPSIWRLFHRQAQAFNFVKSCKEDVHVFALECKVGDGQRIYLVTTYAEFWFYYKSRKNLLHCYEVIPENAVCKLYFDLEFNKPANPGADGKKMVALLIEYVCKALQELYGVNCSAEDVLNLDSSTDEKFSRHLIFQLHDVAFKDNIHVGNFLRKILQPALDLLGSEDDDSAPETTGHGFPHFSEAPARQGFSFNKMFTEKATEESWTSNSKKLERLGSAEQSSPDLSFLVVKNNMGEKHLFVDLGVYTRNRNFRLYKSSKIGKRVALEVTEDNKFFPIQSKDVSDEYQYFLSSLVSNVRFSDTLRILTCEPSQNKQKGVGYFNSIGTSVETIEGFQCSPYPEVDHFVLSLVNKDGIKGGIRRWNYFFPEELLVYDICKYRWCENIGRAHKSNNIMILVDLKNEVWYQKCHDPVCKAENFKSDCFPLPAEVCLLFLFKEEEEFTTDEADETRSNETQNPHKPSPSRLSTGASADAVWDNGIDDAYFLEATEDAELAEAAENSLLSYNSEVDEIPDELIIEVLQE
inactive: nilotinib 0.112 | [1] -0.089 | dasatinib 0.034 | [2] -0.15 | [3] -0.037 | quisinostat -0.039 | tipifarnib 0.17 | [4] 0 | [6] -0.126
